In PubChem BioAssay (NCI):
The panel holds about 83,000 compounds, 20% with a hit somewhere; the sample as a whole holds those more often.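 Compound tested at a single concentration for 48 hours in 96-well plates; a percent growth value below 10 was scored as active.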 A number with no mark means an inactive call. Active and inactive are the calls of the source.

Columns and labels:
Experiment in all cases: NCI-60 one-dose screen, 48 h (100 = growth as untreated, 0 = no growth, -100 = all killed)
Settings in all cases: 10 µM unless noted
[1] = test system: T-47D breast
[2] = test system: MDA-MB-435 melanoma
[3] = test system: MCF7 breast
[4] = test system: HCT-116 colon
[5] = test system: HCC-2998 colon
[6] = test system: KM12 colon
[7] = test system: SW-620 colon

| SMILES | growth [1] | growth [2] | growth [3] | growth [4] | growth [5] | growth [6] [%] | growth [7] |
| --- | --- | --- | --- | --- | --- | --- | --- |
| COC(=O)c1nc(-c2ccccc2)oc1S(=O)(=O)N1CCN(c2cccc(Cl)c2)CC1 | 66.2% | 69.8% | 39.2% | 54.8% | 98.8% | 95.1 | – |
| CC(C)(C)n1cc(-c2ccnc(NCCNS(=O)(=O)c3ccc(Cl)cc3)c2)c(-c2cccc(O)c2)n1 | 38% | 71.2% | 28.2% | 45.4% | 36.7% | 42.5 | 28% |
| Cc1cc(C2(c3cc(C)c(O)cc3C)OS(=O)(=O)c3ccccc32)c(C)cc1O | 102% | 116% | 78.5% | 103% | 101% | 106 | 106% |
| CC(C)(C)n1cc(-c2ccnc(NCCNS(=O)(=O)c3ccc(F)cc3)c2)c(-c2cccc(O)c2)n1 | 23.7% | 64.7% | 28.5% | 37.3% | 31.2% | 36.1 | 11% |
| C=C1CCC2C(C)(CO)C(O)CCC2(C)C1C/C=C1/C(=O)OCC1O/C=C/c1ccccc1 (stereo unspecified) | 33.4% | 75.8% | 32.6% | 58.5% | 101% | 74.8 | – |
| O=S(=O)(NCCCNc1nccc(-n2ccc3cccnc32)n1)c1cccc(C(F)(F)F)c1 | 99.6% | 108% | 103% | 105% | 119% | 98 | 108% |
| Cc1nc2ncccc2nc1Nc1ccc(S(=O)(=O)Nc2cncs2)cc1 | 82.7% | 114% | 82.2% | 97.5% | 95.1% | 97.7 | – |
| O=C(NS(=O)(=O)c1ccccc1)n1cc(-c2ccncc2)c(-c2ccc(Cl)c(O)c2)n1 | 107% | 67.9% | 109% | 89.1% | 127% | 99.6 | 136% |
| COc1ccc(-n2c(=O)sc3c(Cl)nc(C)nc32)c(OC)c1 | 84.7% | 69.5% | 97.6% | 64.7% | 87.3% | 90 | 74.8% |
| N=c1ccc2nc3ccc(N)cc3sc-2c1 | 5.98% (active) | -56.6% (active) | 14.6% | 1.01% (active) | 53.2% | 18.1 | 31.7% |
| O=C(NNC(=O)N1c2ccccc2C=Cc2ccccc21)c1ccccc1 | 102% | 103% | 95.6% | 103% | 114% | 105 | 107% |
| C=C[C@@H]1C[C@@H]2Cc3cc(Cl)ccc3N1O2 | 103% | 92.5% | 112% | 98.2% | 94.2% | 97.3 | 96.7% |
| Cc1ccc(S(=O)(=O)NCCCNc2cc(-c3cn(C(C)(C)C)nc3-c3cccc(O)c3)ccn2)cc1 | 44.2% | 63.1% | 45.7% | 52.5% | 50.3% | 39.8 | – |
| O=C(/C=C/c1c[nH]c2ccccc12)c1ccc(O)c(CN2CCN(c3ccc(F)cc3)CC2)c1 | 98% | 109% | 98.5% | 98.3% | – | 99.5 | 104% |
| CCN(CC)CCC(CNc1ccnc2cc(Cl)ccc12)c1ccc(Cl)cc1 (stereo unspecified) | -76% (active) | – | -70.7% (active) | -26.9% (active) | -64.8% (active) | 17.9 | -67.8% (active) |
| CC12CCC3C4(C)COC(c5ccccc5Cl)OC4CCC3(C)C1CC(C1=CCOC1=O)O2 (stereo unspecified) | 31.1% | 54.2% | 46.6% | 40.5% | 77.4% | 59.9 | 84.7% |
